Screening data deposited in PubChem BioAssay by National Center for Advancing Translational Sciences (NCATS).
Pf Dd2 growth: Plasmodium falciparum Dd2 growth inhibition. hit rate 4.3% among 120,000. Potency, µM (highest dose often 28.9 µM), for inactives: at the highest dose activity, negative = inhibition, usual class: inhibitors. P. falciparum Dd2 growth, SYBR Green, 72 h; active means well fitted inhibition curve with a large enough effect;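 further: plate controls were DMSO vehicle for no effect and reference drug for full effect; nearly all actives have a fitted effect of over 65% in size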
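Infected erythrocytes (Dd2, 0.3% parasitemia, 2.5% hematocrit final) are added to compound in RPMI-1640/Albumax II medium, grown 72 h at 37C in low oxygen, then lysed with saponin/Triton-X containing SYBR Green and read by fluorescence.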
Numbers without * were called inactive; i = inactive; [ ] = dose if it differs, or a comment. Only a selection was taken, and hits are over-represented in it overall. Potency means the concentration at half of the fitted maximal effect.

SMILES	Pf Dd2 growth
COc1cc2[nH]c(=O)n(CCCC(=O)N3CCN(c4cccc(C(F)(F)F)c4)CC3)c(=O)c2cc1OC	i
COc1cccc(-c2cnc3n[nH]c(-c4ccccc4)c3n2)c1	-22.8%[44.1 µM]
CCCCn1cc(S(=O)(=O)c2ccccc2)c(=O)c2cc(F)c(N3CCN(CCC)CC3)cc21	-10.4%
COCCC(=O)NC[C@@H]1C=C(C)[C@H](CC(=O)N(C)Cc2cccnc2)C[C@H]1C(C)C	3.2%[44.1 µM]
F[C@@H]1CN(Cc2cccnc2)C[C@@H]1OCc1nc2ccccc2[nH]1	11.3%[44.1 µM]
CCN1c2cc(C(=O)Nc3ccc(Cl)c(Cl)c3)ccc2C(=O)N2CCCCC21 (stereo not given)	-8.1%
CC1=C[C@@H](CNC(=O)C2CCCCC2)[C@H](C(C)C)C[C@H]1Cc1nc2c(C)cccc2[nH]1	-25.3%[44.1 µM]
Cc1ccc(-c2nc(S(=O)(=O)c3ccc(C)cc3)c(N3CCN(c4ccccc4)CC3)o2)cc1	24.8%
Cc1cc(C)c(NC(=O)CN2C(=O)C3(SCC(=O)N3c3ccc(F)cc3)c3ccccc32)c(C)c1 (stereo not given)	10µM*
Cc1cccc(-c2[nH]ncc2CNC(=O)c2cccc(N(C)C)c2)c1	-28.3%
COc1cccc(CN2CCOC[C@H](Oc3ccc(S(C)(=O)=O)cc3)C2)c1	i
CCn1ncnc1C1CC(=O)Nc2cc(OC)c(NC(=O)CC(C)C)cc21 (stereo not given)	2.2%
O=C(Nc1ccc(F)c(Cl)c1)C1CCN(C(=O)c2ccc(F)cc2)CC1	8.8%
Cc1cc2ncc(C(=O)NCCc3ccccn3)cn2n1	-12.8%[44.1 µM]
O=C(C1CCc2nnc(-c3ccc(Cl)cc3Cl)n21)N1CCN(c2ncccn2)CC1 (stereo not given)	5.5%
COc1ccccc1CC(=O)N1CCC(C2CCN(S(C)(=O)=O)CC2)C1 (stereo not given)	-1.4%
COc1ccc(CN2CCc3oc(C)c(C(=O)N4CCN(C(C)=O)CC4)c3C2)cc1	-13.2%
CCOc1cc(CN2CCOc3ccc(C(=O)NCc4ccccc4F)cc3C2)ccc1O	-7.0%
CCOc1cccc(C2c3c(oc4ccc(F)cc4c3=O)C(=O)N2CCc2ccc(OC)cc2)c1 (stereo not given)	2.0%
O=C(c1cccs1)N1CCC(O)(c2ccccc2)[C@H](N2CCCC2)C1 (stereo not given in full)	1.41µM*
Cc1ccc(NC(=O)Cn2nc(-c3ccc(F)cc3)c3cnc4ccc(C)cc4c32)cc1	46.1%
FC(F)(F)CN1C2CCC1CN(c1ccc(C(F)(F)F)cn1)C2	26.6%
Cn1nccc1C(=O)N1C[C@@H](COc2ccccc2)[C@H](C(N)=O)C1	i
COc1ccccc1-c1cc2nc(C)c(CCC(=O)Nc3cc(C)ccc3C)c(C)n2n1	-15.4%
CCC(=O)N1CCc2c(C(=O)Nc3ccc(OC)cc3OC)cccc21	-21.1%
SMILES	Pf Dd2 growth
O=C1N2CCCC2CN1C1CCN(Cc2ccccn2)CC1 (stereo not given)	-16.4%[44.1 µM]
C#CCNC(=O)C1CCc2nnc(-c3ccc(Cl)nc3)n21 (stereo not given)	33.4%
Cc1cccc(C)c1NC(=O)CCCN1C(=O)CCn2nc(-c3cn(C)c4ccccc34)cc21	44.0%
COc1ccccc1CN1COc2ccc3c(C)cc(=O)oc3c2C1	7.08µM*
O=C(NCc1ccc(F)cc1)C1CN(c2ccc(F)cc2)C(=O)N1 (stereo not given)	i
Cc1nc(CN2C(=O)OC3(CCN(C(=O)c4cccnc4)CC3)C2(C)c2ccccc2)cs1 (stereo not given)	-19.0%
COc1ccccc1N1CCN(C(=O)Cn2cnc3sc(C)c(S(=O)(=O)N4CCC(C)CC4)c3c2=O)CC1	31.2%
CC1(c2ccccc2)N(Cc2cccnc2)C(=O)OC12CCN(Cc1ccccc1Cl)CC2 (stereo not given)	-9.4%
O=C(c1cccc2c1NCCC2)N1CCn2nc(C(O)C3CC3)cc2C1 (stereo not given)	-3.5%
Cc1nc2c(c(-c3ccc(O)cc3)n1)CN(Cc1cccnc1)CC2	i
Cc1nn(-c2ccc(C(C)(C)C)cc2)c(C)c1[C@@H]1C=C[C@@H](NC(=O)COCC(=O)O)C1	1.7%[44.1 µM]
CO[C@@H]1COCC[C@H]1NC(=O)c1ccc(CSc2ccccn2)cc1	-10.1%
Cc1ccc(-c2cc(C(=O)O)n(C)c2)cc1	31.6%
COc1ccc(-c2nnc([C@H]3CCN(Cc4cccc(C#N)c4)C3)o2)cc1	14.1µM*
C#CCN(C)C(=O)C[C@@H]1c2nc(NC(=O)CCCCC)sc2C[C@@H]2[C@](C)(CO)[C@H](O)CC[C@]21C	10µM*
COc1ccccc1-c1nc(C(=O)N(C)C)n2ccncc12	3.3%
Cc1ccc(C(=O)N2CC[C@@H]3CN(S(C)(=O)=O)[C@@H]3C2)c(=O)[nH]1	19.5%
O=C(CC1CCN(C(=O)c2cccc(F)c2)C1)NCc1ccccc1 (stereo not given)	-3.1%
COCCOCC1(CNC(=O)c2nc3ccccc3[nH]2)C[C@@H](O)[C@@H](O)C1 (stereo not given in full)	-3.6%[44.1 µM]
O=C(Nc1ccc(-c2nnc3n2CCCC3)cc1)c1nccc2ccccc12	-7.6%
COC(=O)[C@@H](C)NC(=O)[C@H]1CN(C(=O)c2cccnc2)CCN1C(=O)NC(C)C	-11.7%[44.1 µM]
C[C@]1(CO)[C@H]2Cc3sc(NC(=O)c4cccc(F)c4)nc3[C@@H](CC(=O)NCc3ccco3)[C@]2(C)CC[C@H]1O	8.91µM*
OCc1cccc(-c2ccc3ncc(Nc4ccnc(N5CCOCC5)c4)n3n2)c1	i
COc1ccc(CC(=O)N2CCOC[C@H](Oc3ccccc3)C2)cc1	-15.1%[44.1 µM]
Cc1ccc(CNC(=O)CCC(=O)N2CCSc3ccccc32)cc1	-7.9%
SMILES	Pf Dd2 growth
COCCn1c(=O)n([C@H]2CCCN(C(=O)c3cc(C)nn3C)C2)c2ncccc21	-7.8%
CCCOC1CCCN(C(=O)c2ccc3nc(-c4ccc(F)cc4)cn3c2)C1 (stereo not given)	-17.9%
C1=CC[C@H]2CN(c3nccc(-c4ccccn4)n3)C[C@H]2C1	-8.6%
CN(C)[C@H]1C[C@@H](Cc2cc(COc3ccccc3)on2)C1(C)C	i
CCS(=O)(=O)N1CCCC(CCC(=O)NCc2ccc(OC)cc2OC)C1 (stereo not given)	-11.5%
CN1CC(=O)N(C2CCNCC2)Cc2c(NCCO)ncnc21	7.2%
Cc1n[nH]c(C)c1CCC(=O)Nc1cccn2nc(C3CCC3)nc12	-7.5%
Cc1ccc(CN2C(=O)c3ccccc3Sc3ccc(C(=O)NC4CCCC4)cc32)cc1	-4.7%
CN1CC(=O)N(C2CCNCC2)Cc2c1ncnc2N1CCCC(O)C1 (stereo not given)	13.5%
COc1ccc(S(=O)(=O)N2Cc3ccccc3CC2C(=O)Nc2cc(Cl)ccc2Cl)cc1 (stereo not given)	10µM*
COCCCNC(=O)c1cc(C)nc2onc(C3CCNCC3)c12	-5.9%
CC(=O)N1CCC([C@@H]2CN(Cc3ccc(C(F)(F)F)cc3)C[C@H]2CO)CC1	-12.2%
O=C1Nc2ccccc2CN(Cc2ccc(Cl)cc2)C12CCNCC2	7.08µM*
CCN1CCN(C(=O)c2ccc(-c3nnc4ccc(NC(=O)C5CC5)cn34)cc2)CC1	0.447µM*
Cc1ncc(CN2CCC3(CC2)CCN(Cc2ccoc2)CC3CO)n1C (stereo not given)	8.4%
COc1ccccc1NC(=O)N1CCc2cc(OC)c(OC)cc2C1CNC(=O)c1ccco1 (stereo not given)	7.08µM*
Cn1nccc1C(=O)N1CCC(F)(c2nc(-c3ccccc3)no2)CC1	5.3%
COc1ccc2cc1Nc1ccc(cc1)C[C@H](NCc1ccncc1)C(=O)N(C)[C@H](C(=O)NCc1ccc(OC(F)(F)F)cc1)C2	-20.3%
CN(CC1CCOCC1)S(=O)(=O)Cc1ccccc1	-12.5%
COc1ccc(C)cc1NC(=O)c1ccc2c(c1)N(C)C1CCCN1C2=O (stereo not given)	i
Cc1cc(Cl)ccc1-n1nc(C)c([C@@H]2C=C[C@@H](NC(=O)c3ccc(N(C)C)cc3)C2)c1C	10µM*
